PubChem BioAssay (EPA / NIEHS)
Active and inactive are the calls of the source. The calls were made as follows: active = hit-call score of the fitted dose curve at least 0.9, where 1 is the maximum; inactive = score below 0.9.

test: ATG_FoxO_CIS: Attagene CIS-FACTORIAL HepG2 Assay for human Forkhead box O (FoxO) (AID 2282943); settings: HepG2 Attagene cis-reporter, FoxO element, mRNA; actives raise or lower the signal
Method: ATG_CIS is a cell-based, multiplexed-readout assay that uses HepG2, a human liver cell line, with measurements taken at 24 hours after chemical dosing in a 24-well plate.ATG_FoxO_CIS is one of 52 assay component(s) measured or calculated from the ATG_CIS assay. It is designed to make measurements of mRNA induction, a form of inducible reporter, as detected with fluorescence intensity signals by Reverse transcription polymerase chain reaction (RT-PCR) and Capillary electrophoresis technology.Data from the assay component ATG_FoxO_CIS was analyzed into 1 assay endpoint. This assay endpoint, ATG_FoxO_CIS, was analyzed with bidirectional fitting relative to DMSO as the negative control and baseline of activity. Using a type of inducible reporter, measures of mRNA for gain or loss-of-signal activity can be used to understand the reporter gene at the transcription factor-level as they relate to the gene FOXO1 and FOXO3. Furthermore, this assay endpoint can be referred to as a primary readout, because this assay has produced multiple assay endpoints where this one serves a reporter gene function. To generalize the intended target to other relatable targets, this assay endpoint is annotated to the dna binding intended target family, where the subfamily is forkhead box protein.
Human liver HepG2 cells are transiently transfected with multiple reporter transcription units (MRTUs) in 6-well plates using FuGene 6 reagent (Roche; 3 ml FuGene/1 mg DNA). The MRTU constructs are regulated by a cis-regulating element (promoter). […] A major difference between the CIS and TRANS system is that in CIS activities of endogenous TFs are measured, whereas the TRANS assay evaluates changes in activities of exogenous, chimeric NR-Gal4 proteins. […] At the end of 24 hour incubation, total RNA was isolated using TriZol reagent (Invitrogen). The isolated RNA is then reverse-transcribed using oligo(dT) primer and Mo-MLV reverse transcriptase (Invitrogen) with DNAse I (Ambion) treatment for 30 min. The one-tenth of the produced cDNA was amplified by PCR using Taq DNA polymerase (Invitrogen) and two reporter sequence-specific primers. The PCR products were fluorescently labeled by primer extension with 6-arboxyfluorescein (6-FAM) 5'-labeled reporter sequence-specific primer (2 min at 95 C, 20 s at 68 C and 10 min at 72 C) and these products were digested with 5U of HpaI (New England Biolabs) for 2h at 37 C. The fragments were purified using Qiaquick PCR columns (Qiagen), analyzed on an ABI 3130xL genetic analyzer (Applied Biosystems) with peak positions identified by using a set of X-rhodamine (ROX)-labeled MapMarker1000 molecular weight standards (BioVentures). The raw capillary electrophoresis data was processed using Attagraph software (Attagene).

SMILES	outcome	AC50
COc1cc(Cl)c(OC)cc1N	inactive	–
CCc1cc(C(C)(C)C)c(O)c(C(C)(C)C)c1	inactive	–
ON=C1CCCCC1	inactive	–
COCCOC(=O)c1ccccc1C(=O)OCCOC	inactive	–
CN1CCOCC1	inactive	–
CC(=O)O[C@H]1C[C@@H]2CC[C@@]1(C)C2(C)C	inactive	–
CC1=CC[C@@]23C[C@@H]1C(C)(C)[C@@H]2CC[C@H]3C	–	157 µM (active)
Clc1ccc(C(c2ccccc2Cl)C(Cl)Cl)cc1 (stereo not given)	–	69.8 µM (active)
C=C(C#N)C(=O)OCC	inactive	–
Cc1ccc2c(c1)C(=O)OC2=O	inactive	–
CCCC(C)C(O)CC (stereo not given)	inactive	–
COc1ccccc1[N+](=O)[O-]	inactive	–
COc1ccc(N=Nc2cc(C)c(N=Nc3ccc(S(=O)(=O)O)cc3)cc2OC)cc1	inactive	–
OCCCCC(O)CO (stereo not given)	inactive	–
ClC(c1ccccc1)(c1ccccc1)c1ccccc1	inactive	–
C=C(C)C1CC=C(C)C(=O)C1 (stereo not given)	inactive	–
O=[N+]([O-])c1cccc(Cl)c1	inactive	–
CCc1cc(Cc2cc(CC)cc(C(C)(C)C)c2O)c(O)c(C(C)(C)C)c1	inactive	–
CCCOC(=O)c1c(Cl)c(Cl)c(Cl)c(Cl)c1C(=O)OCCC	inactive	–
CCCCCCCCc1ccc(S(=O)(=O)O)cc1	–	159 µM (active)

SMILES	outcome	AC50
C[C@@H]1CCN(C(=O)[C@H](CCCN=C(N)N)NS(=O)(=O)c2cccc3c2NC[C@H](C)C3)[C@@H](C(=O)O)C1	inactive	–
COCCc1ccc(OCC(O)CNC(C)C)cc1 (stereo not given)	inactive	–
C=CC(=O)OCCCC	inactive	–
CC(C)CCOC(=O)c1ccccc1	inactive	–
FC(F)(F)COCC(F)(F)F	inactive	–
Cc1cc(S(=O)(=O)O)ccc1N=Nc1c(O)ccc2ccccc12	inactive	–
[O-]n1ccccc1=S.[O-]n1ccccc1=S.[Zn+2]	inactive	–
CC(O)C1CCCCC1 (stereo not given)	inactive	–
CC(C)CCCCCCCCCCCCCCC(=O)O	inactive	–
CCCCCC(=O)CC	inactive	–
CCCC(=O)C(CC)Sc1ccoc1C (stereo not given)	inactive	–
Cc1ccc(C)o1	inactive	–
CC=Cc1ccc(OCC)c(O)c1	inactive	–
COc1ccc(N)c([N+](=O)[O-])c1	inactive	–
Cc1cc(=O)oc2cc(N(C)C)ccc12	inactive	–
[Cl][Au]([Cl])[Cl]	inactive	–
CS(C)=O	inactive	–
COc1ccc(CCC(C)=O)cc1	inactive	–
OCCc1ccccc1	inactive	–
O=C(O)CNc1ccccc1	inactive	–
